{"source": "PubChem BioAssay AID1117319", "about": "(Southern Research Institute, 2015)", "note": "“And” between values parts separate entries of the source, which are not always exact repeats. Equal values may be shown once. About 1,500 (0.58%) of roughly 260,000 compounds were called active. About 5% were inconclusive and are not listed. Only a sample is shown. Potency and affinity values are given separately. Unmarked numbers belong to inactive results.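 How the source made its calls: active means inhibition above a set limit at one or more doses, reproduced on every date tested; inconclusive means results disagree between test dates, or hit never tested in dose response; inactive means the rest.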"}
{"target": "Virion infectivity factor (Human immunodeficiency virus type 1 group M subtype B (isolate BH10)) + Virion infectivity factor (Human immunodeficiency virus type 1 group M subtype B (isolate BRU/LAI)) + Virion infectivity factor (Human immunodeficiency virus type 1 group M subtype B (isolate PCV12)) + Virion infectivity factor (Human immunodeficiency virus type 1 group M subtype B (isolate HXB2)) + DNA dC->dU-editing enzyme APOBEC-3G (Homo sapiens) (UniProt P69720+P69721+P69722+P69723+Q9HC16)", "experiment": "HIV-1 Vif–A3G interaction blockers – biochemical, TR-FRET, GST-Vif 1-94, biotin-A3G peptide, dose response retest, primary screen (AID 1117319);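 further: Vif residues 1-94 fused to GST binding biotinylated APOBEC3G peptide 110-148; 0% = full assay without inhibitor and 100% = GST in place of GST-Vif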", "details": "TR-FRET GST-Vif / biotin-A3G peptide binding; hits give high values"}
{"smiles": "COCCN1C(=O)CC(NNC(=O)c2ccc(S(=O)(=O)N3CCCC3)cc2)C1=O", "note": "(stereo unspecified)", "inhibition": "8%"}
{"smiles": "CCCC(C)NC(=O)c1ccc(-c2ccccc2)cc1", "note": "(stereo unspecified)", "inhibition": "-5.95%"}
{"smiles": "Nc1nc(-c2ccco2)cs1", "inhibition": "-0.78%"}
{"smiles": "Nc1nnc(-c2ccco2)s1", "inhibition": "15.6%"}
{"smiles": "CCOC(=O)c1cnc(-n2nc(C)cc2C)[nH]c1=O", "inhibition": "-8.45%"}
{"smiles": "Cc1sc(-c2ccccn2)nc1OC(=O)c1ccc(Cl)c(Cl)c1", "inhibition": "-6.3%"}
{"smiles": "O=C(COC(=O)c1c2c(nc3ccccc13)/C(=C/c1cccc([N+](=O)[O-])c1)CCC2)NC1CCS(=O)(=O)C1", "note": "(stereo unspecified)", "inhibition": "29.1%"}
{"smiles": "CC1CCCCC1NC(=O)COC(=O)c1ccc2ccccc2n1", "note": "(stereo unspecified)", "inhibition": "-3.73%"}
{"smiles": "CCc1nc2ccccc2c(C(=O)OCC(=O)NC2CCCC2)c1C", "inhibition": "4.22%"}
{"smiles": "CN(CCC#N)C(=O)COC(=O)c1nn(-c2ccccc2)c(=O)c2ccccc12", "inhibition": "-3.88%"}
{"smiles": "CN1CCc2nc3ccccc3c(C(=O)OCC(=O)N(CCC#N)c3ccccc3)c2C1", "inhibition": "-5.14%"}
{"smiles": "CC1CCCCC1NC(=O)COC(=O)c1c2c(nc3ccccc13)/C(=C\\c1ccco1)CC2", "note": "(stereo unspecified)", "inhibition": "4.28%"}
{"smiles": "Cc1ccc(N(Cc2ccccc2)C(=O)c2cccc(S(=O)(=O)N3CC(C)OC(C)C3)c2)cc1", "note": "(stereo unspecified)", "inhibition": "5.98%"}
{"smiles": "CCCCc1nnc(NC(=O)Cc2ccc(S(=O)(=O)N3CCOCC3)s2)s1", "inhibition": "-4.48%"}
{"smiles": "CCc1ccc(CN(C)C(C)C(=O)NCc2ccccc2)cc1", "note": "(stereo unspecified)", "inhibition": "-5.54%"}
{"smiles": "CCOC(=O)c1oc2cc(C)cc(C)c2c1C", "inhibition": "12.6%"}
{"smiles": "C[C@]1(C(=O)NCCN2CCOCC2)C=C[C@@H](Cc2ccccc2)N1C(=O)c1ccccc1", "inhibition": "-2.79%"}
{"smiles": "N#Cc1cnc(N)c(Br)c1", "inhibition": "-0.24%"}
{"smiles": "COc1ccc(-n2c(=S)[nH]c3cc(C(=O)NCc4cccnc4)ccc3c2=O)cc1", "inhibition": "-1.63%"}
{"smiles": "Fc1cccc(F)c1-n1c(CN2CCOCC2)csc1=S", "inhibition": "-4.65%"}
{"smiles": "C/C(N)=C(/C#N)C(=O)CSc1nnc(Nc2cccc(C)c2)s1", "inhibition": "29.1%"}
{"smiles": "C/C(N)=C(/C#N)C(=O)CSc1nnc(Nc2ccccc2C)s1", "inhibition": "5.27%"}
{"smiles": "Cn1c(SCC(=O)NCc2ccc3c(c2)OCO3)nnc1-c1cc2ccccc2cc1O", "inhibition": "5.67%"}
{"smiles": "CCNc1nc(NCC)nc(SCC(C)=O)n1", "inhibition": "1.47%"}
{"smiles": "NS(=O)(=O)c1ccc(CNC(=O)c2ccc(S(=O)(=O)NCc3ccco3)cc2)cc1", "inhibition": "-7.37%"}
{"smiles": "O=C(CCc1c[nH]c2ccccc12)NCc1ccco1", "inhibition": "14.9%"}
{"smiles": "O=C(NCc1ccccc1F)c1ccc(S(=O)(=O)NCc2ccco2)cc1", "inhibition": "1.91%"}
{"smiles": "O=C(Cc1c[nH]c2ccccc12)NCc1ccco1", "inhibition": "-2.84%"}
{"smiles": "O=C(NCCc1ccccc1)c1nc2ncccn2n1", "inhibition": "8.66%"}
{"smiles": "COc1ccc(NC(=O)CCNS(=O)(=O)c2cccc3nonc23)cc1Cl", "inhibition": "7.84%"}
{"smiles": "COc1ccc(/C=C(/CC(=O)NCc2ccc(Cl)cc2)c2nc3ccccc3s2)cc1", "inhibition": "2.71%"}
{"smiles": "COc1ccccc1/C=C(/CC(=O)NCc1ccc(F)cc1)c1nc2ccccc2s1", "inhibition": "-7%"}
{"smiles": "COc1ccc(Cl)cc1C(=O)Nc1ccccc1N1CCN(C)CC1", "inhibition": "1.41%"}
{"smiles": "O=C(Nc1ccc(C(=O)O)cc1)/C(=C\\c1ccco1)NC(=O)c1ccccc1", "inhibition": "26.2%"}
{"smiles": "COC(=O)/C(=C/c1ccco1)NC(=O)c1ccccc1", "inhibition": "11.2%"}
{"smiles": "Fc1ccc(-c2cc(C(F)(F)F)nc(-n3cccn3)n2)cc1", "inhibition": "21.7%"}
{"smiles": "CCc1ccc2[nH]c(=O)c(C(c3nnnn3CCOC)N3CCN(c4ccc(F)cc4)CC3)cc2c1", "note": "(stereo unspecified)", "inhibition": "9.01% and 16.1%"}
{"smiles": "CCc1ccc2[nH]c(=O)c(C(c3nnnn3CCOC)N3CCN(c4ccccc4)CC3)cc2c1", "note": "(stereo unspecified)", "inhibition": "9.41% and 22.6%"}
{"smiles": "Cc1ccc(SCC(=O)NNC(=O)CCS(=O)(=O)c2ccc(C)cc2)cc1", "inhibition": "-4.89%"}
{"smiles": "CCCNC(=O)c1ccccc1C(=O)NCCC", "inhibition": "-3.84%"}
{"smiles": "CCOCCCNC(=O)c1ccccc1Br", "inhibition": "79.3%"}
{"smiles": "Cc1nn(-c2ccccc2)c(C)c1C1C(C#N)=C(N)Oc2n[nH]c(C)c21", "note": "(stereo unspecified)", "inhibition": "-0.66%"}
{"smiles": "CCCCC(=O)Nc1cccc(-c2csc(-c3ccccc3)n2)c1", "inhibition": "-12.6%"}
{"smiles": "O/N=C1\\CC(O)Cc2nonc21", "note": "(stereo unspecified)", "inhibition": "-4.67%"}
{"smiles": "CCCC(c1nnnn1CC(=O)OCC)N(Cc1cc2ccc(C)cc2[nH]c1=O)C1CCCC1", "note": "(stereo unspecified)", "inhibition": "4.45% and 9.64%"}
{"smiles": "CCCC(c1nnnn1CC(=O)OCC)N(Cc1cc2c(C)cc(C)cc2[nH]c1=O)C1CCCC1", "note": "(stereo unspecified)", "inhibition": "68.5%"}
{"smiles": "O=C(Nc1ncn[nH]1)c1ccccc1O", "inhibition": "-9.78%"}
{"smiles": "COc1ccc(N2C(=O)C3C4C=CC(C4)C3C2=O)c(OC)c1", "note": "(stereo unspecified)", "inhibition": "1.91%"}
{"smiles": "COc1ccc(NC(=O)CN2CCN(c3ccccc3F)CC2)cc1", "inhibition": "8.91%"}
{"smiles": "COC(=O)c1ccc(CN(C(=O)N2CCN(C)CC2)S(=O)(=O)c2ccc(C)cc2)cc1", "inhibition": "2.32%"}
{"smiles": "CN1CCN(C(=O)CSc2nc(-c3ccco3)cc(C(F)(F)F)n2)CC1", "inhibition": "-4.57%"}
{"smiles": "O=C(CSc1nc(-c2ccco2)cc(C(F)(F)F)n1)N1CCCc2ccccc21", "inhibition": "-15.3% and -9.35%"}
{"smiles": "O=C(Nc1ccc(F)cc1)C(=O)C1C(=O)Nc2ccccc21", "note": "(stereo unspecified)", "inhibition": "-6.37%"}
{"smiles": "COC(=O)C1=C(O)/C(=C\\c2ccc(OCC(=O)Nc3ccccc3)cc2)N=C1C", "inhibition": "-9.89%"}
{"smiles": "CCOC(=O)C1=C(O)/C(=C\\c2cccs2)N=C1C", "inhibition": "15.1%"}
{"smiles": "Cc1ccc(NC(=O)C(=O)NCc2ccc(/C=N/NC(=O)c3c(C)nc4ccccn34)o2)cc1", "inhibition": "26.2%"}
{"smiles": "CCOC(=O)C1=C(O)/C(=C\\c2sccc2C)N=C1C", "inhibition": "0.95%"}
{"smiles": "CCOC(=O)c1ccc(NC(=O)C(=O)NCc2ccc(/C=C(/C#N)C(=O)NCCOC)o2)cc1", "inhibition": "-2.3%"}
{"smiles": "Cc1ccc(NC(=O)C(=O)NCc2ccc(/C=N/NC(=O)c3c(C)nc4cc(C)ccn34)o2)cc1", "inhibition": "19.2%"}
{"smiles": "Cc1ccc(NC(=O)C(=O)NCc2ccc(/C=C(/C#N)C(=O)NCc3cccnc3)o2)cc1", "inhibition": "7.86%"}
{"smiles": "O=C(NCc1ccc(/C=c2\\sc3n(c2=O)CCN=3)o1)C(=O)Nc1ccccc1", "inhibition": "-17%"}
{"smiles": "O=C(COC(=O)/C=C/c1cccc(Br)c1)NCCC1=CCCCC1", "inhibition": "12.4%"}
{"smiles": "Cc1cc(C(=O)N2CCN(c3ccccc3Cl)CC2)c(C)o1", "inhibition": "3.3%"}
{"smiles": "C=CCNc1nc(-c2ccc(OC)cc2OC)cs1", "inhibition": "-8.96%"}
{"smiles": "COc1cc(NC(=O)COc2ccc(Cl)cc2)ccc1NC(=O)C(C)C", "inhibition": "1.28%"}
{"smiles": "CCCSc1cc(N)cc([N+](=O)[O-])c1", "inhibition": "-12.3%"}
{"smiles": "CCN(CC)CCN(C(=O)CCS(=O)(=O)c1ccccc1)c1nc2cc(C)cc(C)c2s1", "inhibition": "7.31%"}
{"smiles": "O=C(CSc1ncn[nH]1)Nc1ccc2c(c1)CCC2", "inhibition": "-3.75%"}
{"smiles": "N#Cc1ccc(/C=N/NC(=S)Nc2ccc(S(=O)(=O)N3CCOCC3)cc2)cc1", "inhibition": "27.6%"}
{"smiles": "CCCOc1ccc(/C=N/NC(=S)Nc2ccccc2[N+](=O)[O-])c(O)c1", "inhibition": "5.31%"}
{"smiles": "O=[N+]([O-])c1cc(/C=N/NC(=S)Nc2ccccc2Cl)ccc1Cl", "inhibition": "8.67%"}
{"smiles": "O=S(=O)(c1ccc(NC(=S)N/N=C/c2ccc(N3CCOCC3)cc2)cc1)N1CCOCC1", "inhibition": "0.51%"}
{"smiles": "CCOc1ccc(/C=N/NC(=O)C(OC)c2ccccc2)cc1", "note": "(stereo unspecified)", "inhibition": "-8.04%"}
{"smiles": "Cc1nnc(N(C)C(=O)c2cccnc2)s1", "inhibition": "-3.79%"}
{"smiles": "COc1ccc(/C=N/NC(=O)c2ccccc2O)cc1Cn1cc([N+](=O)[O-])cn1", "inhibition": "22.8%"}
{"smiles": "COc1ccc(/C=N/NC(=O)c2ccccc2)cc1CN1CCN(c2ccc(F)cc2)CC1", "inhibition": "1.7%"}
{"smiles": "COc1cc(C(=O)N/N=C/c2ccc(OC)c(CN3CCN(c4ccc(F)cc4)CC3)c2)ccc1O", "inhibition": "-4.76%"}
{"smiles": "COc1ccc(/C=N\\NC(=O)c2cccc([N+](=O)[O-])c2)cc1Cn1cc([N+](=O)[O-])cn1", "inhibition": "9.14%"}
{"smiles": "CC(=O)Oc1cc2c(cc1OC(C)=O)C(=O)CCCC2", "inhibition": "-3.59%"}
{"smiles": "CCc1cccc2c(C(=O)CSc3nncn3C)c[nH]c12", "inhibition": "3.36%"}
{"smiles": "O=C(COC(=O)c1ccccn1)NCc1cccc(Cl)c1", "inhibition": "11.7%"}
{"smiles": "CCC1CCCCN1C(=O)c1ccccc1OC1CCN(S(C)(=O)=O)CC1", "note": "(stereo unspecified)", "inhibition": "6.69%"}
{"smiles": "Oc1c(CN2CCOCC2)cc(-c2ccccc2)cc1CN1CCOCC1", "inhibition": "2.33%"}
{"smiles": "Cc1c(Cl)cc(C(C)C)c(O)c1CN1CCOCC1", "inhibition": "-0.22%"}
{"smiles": "O=C(NCCCN1CCOCC1)c1csc2c1CCCC2", "inhibition": "-1.89%"}
{"smiles": "CCOc1ccc(-c2cc(C(=O)NCCCN3CCOCC3)c3ccccc3n2)cc1", "inhibition": "-4.67%"}
{"smiles": "COc1ccc(C2NC(=O)NC(O)(C(F)(F)F)C2C(=O)c2ccccc2)cc1OC", "note": "(stereo unspecified)", "inhibition": "-3.65%"}
{"smiles": "O=C1NC(c2cn(-c3ccccc3)nc2-c2cccs2)C(C(=O)c2cccnc2)C(O)(C(F)(F)F)N1", "note": "(stereo unspecified)", "inhibition": "1.08%"}
{"smiles": "CCC(Oc1ccccc1)C(=O)Nc1ccc(S(=O)(=O)N2CCOCC2)cc1", "note": "(stereo unspecified)", "inhibition": "15.9%"}
{"smiles": "CCc1nc(SCC(=O)N2CCCC2)c2ccccc2n1", "inhibition": "14.3%"}
{"smiles": "CCOc1cc(C(=O)Nc2ccc(N3CCOCC3)cc2)cc(Br)c1OC", "inhibition": "12.9%"}
